From PubChem BioAssay AID588358 (NMMLSC, 2011) come the findings set out here.

Among all 310,000 compounds or so, about 1,500 (0.48%) were called active.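 How the source made its calls: active means binding more than 3 SD below its plate's average and above zero; inconclusive means below that plate limit but binding exactly zero; inactive means the rest.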 This excerpt belongs to a sample that is enriched for actives.

This test deals with Desmoglein-3 (Homo sapiens) (UniProt P32926). The experiment in a line: blockers of anti-DSG3 scFv binding – biochemical, bead-based, flow cytometry, scFv-GFP, primary screen (AID 588358).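 Further: hits lower antibody fragment binding to DSG3.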 Conditions: DSG3-coupled beads, at 10 µM, stronger effect = lower value.
Desmoglein-3 (Homo sapiens), sequence (P32926 whole entry, looked up, the tested form may be a part): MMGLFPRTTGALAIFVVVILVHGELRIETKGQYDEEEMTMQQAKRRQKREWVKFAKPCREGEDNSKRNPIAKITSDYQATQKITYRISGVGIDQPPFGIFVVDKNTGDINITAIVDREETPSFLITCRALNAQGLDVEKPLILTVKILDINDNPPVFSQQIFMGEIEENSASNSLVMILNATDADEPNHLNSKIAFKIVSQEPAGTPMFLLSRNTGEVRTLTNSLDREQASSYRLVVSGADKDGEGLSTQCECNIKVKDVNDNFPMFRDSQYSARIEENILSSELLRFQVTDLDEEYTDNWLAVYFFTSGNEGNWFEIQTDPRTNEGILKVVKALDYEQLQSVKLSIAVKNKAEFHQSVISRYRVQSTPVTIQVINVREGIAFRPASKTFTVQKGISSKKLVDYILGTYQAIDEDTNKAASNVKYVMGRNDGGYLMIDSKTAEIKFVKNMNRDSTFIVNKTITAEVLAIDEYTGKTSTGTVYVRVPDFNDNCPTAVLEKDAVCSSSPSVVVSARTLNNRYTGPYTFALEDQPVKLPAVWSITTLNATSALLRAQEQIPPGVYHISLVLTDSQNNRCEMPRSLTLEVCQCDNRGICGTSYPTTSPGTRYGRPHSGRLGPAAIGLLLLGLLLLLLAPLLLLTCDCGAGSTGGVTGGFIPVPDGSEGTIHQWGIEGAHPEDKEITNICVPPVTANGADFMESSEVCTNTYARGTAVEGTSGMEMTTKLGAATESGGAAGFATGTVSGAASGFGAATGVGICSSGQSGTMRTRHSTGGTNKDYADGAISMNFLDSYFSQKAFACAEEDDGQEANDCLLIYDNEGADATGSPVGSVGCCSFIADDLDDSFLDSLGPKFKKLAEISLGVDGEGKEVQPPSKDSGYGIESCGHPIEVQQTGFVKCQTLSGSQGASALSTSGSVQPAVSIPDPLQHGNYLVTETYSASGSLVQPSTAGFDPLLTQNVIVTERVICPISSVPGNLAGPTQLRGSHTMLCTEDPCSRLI
For `COc1ccccc1NC(=O)C(CC(=O)O)Cc1cc(C)cc(C)c1` (centres undefined), the binding (percent of control) was 96.8% (inactive). The result for `Cc1ccc(-c2nc(C#N)c(NCCCn3ccnc3)o2)cc1` reads 66.2% (active).

With `O=[N+]([O-])c1ccc(N=NNc2ccc([N+](=O)[O-])cc2)cc1`, the binding (percent of control) was 44.4% (active).

For the compound `Cc1ccc(-n2nc3cc(C)c(NC(=O)c4cccnc4)cc3n2)cc1`, the binding (percent of control) is 78.3% (active). The same measure for `Cc1ccc(C(=O)N[C@H](C(=O)N2CCN(c3ncccn3)CC2)C(C)C)cc1`: 96.6% (inactive); for `COc1ccc([C@H]2C[C@@H](n3cc(COC(=O)c4ccccc4)nn3)[C@H](O)CN2C(=O)c2cccs2)cc1`: 106% (inactive). The result for `Cc1ccc2[nH]c3c(=O)n(Cc4ccccn4)cnc3c2c1` reads 108% (inactive). The same measure for `CCOC(=O)C(=Cc1ccccc1)C(=O)c1ccccc1`: 106% (inactive). In the case of `Cc1cccc(N2CCN(S(=O)(=O)c3ccc(-c4cc(C)no4)s3)CC2C)c1` (centres undefined), the binding (percent of control) was 96.5% (inactive).

Regarding `COc1ccc(-n2ncc3c(SCC(=O)NNC(C)=O)ncnc32)cc1`, the binding (percent of control) is 102% (inactive). As for `C(=N\N1CCN(c2ccccn2)CC1)/C1=C(N2CCOCC2)C(=C/c2ccccc2)/CC1`, the binding (percent of control) is 109% (inactive).

As for `Cc1cc(C)c([N+](=O)[O-])cc1-c1ccc(/C=N/NC(=O)c2nonc2N)o1`, the binding (percent of control) is 87.1% (active). The same measure for `C[C@@H]1CN([C@@H](C)CO)C(=O)c2cc(Br)cnc2O[C@H]1CN(C)Cc1ccc(-c2ccccc2)cc1`: 101% (inactive); for `CCCCCC(=O)N1C[C@H](O)[C@@H](n2cc(COC(=O)c3ccccc3)nn2)C[C@@H]1c1ccc(C)cc1`: 102% (inactive). On to `O=C(Nc1cccnc1Cl)c1cc(-c2ccccc2O)on1`, for which the binding (percent of control) was 92.4% (inactive). The same measure for `Cc1cccc(C(=O)OCC(=O)Nc2sccc2C(N)=O)c1C`: 104% (inactive). The same measure for `C=CC1=C(C(=O)O)N2C(=O)[C@@H](NC(=O)/C(=N/OCC(=O)O)c3csc(N)n3)[C@H]2SC1`: 68.8% (inactive).

For the compound `NC(=S)NN=Cc1ccc(OC(=O)COc2cc(Cl)c(Cl)cc2Cl)cn1`, the binding (percent of control) is 102% (inactive).

Turning to `Cc1cc2cc(CNC(=O)c3cccs3)ccc2[nH]1`, the binding (percent of control) was 80.6% (active). The same measure for `O=C(CSc1ccc([N+](=O)[O-])cn1)Nc1ccc(N2CCOCC2)cc1`: 96.9% (inactive); for `COc1ccc2c(c1)c1ncn(Cc3ccccn3)c(=O)c1n2C`: 112% (inactive); for `C[C@H]1CN([C@@H](C)CO)C(=O)CCCn2nncc2CO[C@@H]1CN(C)Cc1ccc(Oc2ccccc2)cc1`: 101% (inactive). The result for `Clc1cccc(N=C2NN=C(c3ccc4c(c3)OCCO4)CS2)c1` reads 97.3% (inactive). The same measure for `O=C(O)c1ccc(S(=O)(=O)c2ccccc2)s1`: 123% (inactive); for `COc1ccc(N2C(=O)CC(SC(C)C)C2=O)cc1` (centres undefined): 68% (active). Turning to `Cc1cc(C)c2cc(C#N)c(N3CCNCC3)nc2c1`, the binding (percent of control) was 105% (inactive). The same measure for `O=C(O)C(=Cc1ccc([N+](=O)[O-])cc1)CCc1ccccc1`: 103% (inactive); for `CC(=O)Nc1ccc(NC(=O)CSc2ncnc3c2cnn3Cc2ccccc2)cc1`: 76.2% (active). For the compound `COc1ncnc2c1ncn2CCCNCCN1CCOCC1`, the binding (percent of control) is 98% (inactive).

On to `N#CCCN(C(=S)Nc1ccc(Cl)c(Cl)c1)C1CCCCC1`, for which the binding (percent of control) is 105% (inactive). For the compound `CNC(=O)c1ccc(CN(C)C(=O)c2cc(C3CC3)nc3c2cnn3C(C)C)cc1`, the binding (percent of control) is 105% (inactive). For `C[C@H](O)[C@@H]1C(=O)N2CCc3c([nH]c4ccccc34)[C@@H]2C[C@@H]1N(C)C(=O)Nc1ccc(F)cc1`, the binding (percent of control) was 109% (inactive). As to `Cc1csc(SCC(=O)Nc2ccc(C)c(S(=O)(=O)N(C)C)c2)n1`, the binding (percent of control) is 100% (inactive).

Take `CC(C)C1CCN(C(=O)C2CCC(=O)N(C3CCCCCC3)C2)CC1` (centres undefined): the binding (percent of control) is 101% (inactive). On to `O=C(CCN1CCCCC1)Nc1ccc(F)c(F)c1`, for which the binding (percent of control) is 94.7% (inactive). Regarding `Nc1ccc2nc3c(=O)[nH]c(=S)[nH]c3nc2c1`, the binding (percent of control) was 19% (active). The same measure for `COc1cc(NC(=O)C2=C(C)OCCS2)c(Cl)cc1C(=O)NCCCN1CCCC(C)C1` (centres undefined): 105% (inactive). `CC1C(=O)N(Cc2cn(CC3CCCCC3)nn2)CCS(=O)(=O)N1Cc1ccc(-c2cccc(N(C)C)c2)cc1` (centres undefined): the binding (percent of control) is 101% (inactive).

Regarding `O=C(c1cccnc1)N(Cc1ccccc1)C(=O)c1cccnc1`, the binding (percent of control) was 86.3% (inactive). For `COc1ccc(NC(=O)CSc2nnnn2-c2cccc(OC)c2)cc1`, the binding (percent of control) was 92.2% (inactive).

As to `CCOC(=O)c1c(S(=O)(=O)Nc2cccc(Cl)c2)c(C)n(C)c1C`, the binding (percent of control) was 52% (active). The result for `Cc1ccccc1C#CC1=CC(=O)CC(C)(C)C1` reads 97.5% (inactive); that for `O=[N+]([O-])c1ccc(N/N=C/c2ccccc2)cc1`, 102% (inactive); that for `CC1(c2cccc(Br)c2)NC(=O)N(CC(=O)NCCC2=CCCCC2)C1=O` (centres undefined), 99.5% (inactive). As for `CCOc1ccc(NS(=O)(=O)c2ccc(C(=O)NCC3CCCO3)cc2)cc1` (centres undefined), the binding (percent of control) is 100% (inactive).

In the case of `Cc1cc2nc3c(=O)n(Cc4ccccc4)c(=O)[nH]c3nc2cc1N`, the binding (percent of control) was 99.2% (inactive). Take `CCOC(=O)CNc1nc(Cl)nc(Nc2ccccc2)n1`: the binding (percent of control) was 90.6% (inactive). For `O=C(NCCN1CCOCC1)c1ccc2c(c1)N(Cc1cccc(Cl)c1)C(=O)c1ccccc1S2(=O)=O`, the binding (percent of control) is 95.8% (inactive). The same measure for `Cc1ccc(-c2nn(-c3ccccc3)cc2/C=C2\SC(=S)N(CCCCCC(=O)O)C2=O)o1`: 93.2% (inactive); for `COc1ccc(CCNC(=S)N2CCN(S(=O)(=O)c3ccc(Cl)cc3)CC2)cc1`: 106% (inactive); for `Cc1cccc(NC(=O)Nc2ccc3c(c2)OCO3)n1`: 134% (inactive). `O=C(COc1ccc(S(=O)(=O)N2CCCC2)cc1[N+](=O)[O-])N1CCCCC1`: the binding (percent of control) was 92.6% (inactive). The same measure for `COc1ccc(C(C)(C)C)cc1NC(=O)CN(C)C1=NS(=O)(=O)c2ccccc21`: 104% (inactive); for `C#CCOc1ccc(/C=C2/C(=O)NN(c3ccccc3)C2=O)cc1OC`: 81.6% (active). The result for `O=C(NCCS(=O)(=O)N1CCN(c2ccccc2)CC1)c1cc(=O)c2ccccc2o1` reads 99.7% (inactive); that for `COCCn1cnc2c1c(=O)n(Cc1ccc(Br)cc1)c(=O)n2Cc1ccccc1`, 125% (inactive). As for `O=C(COC(=O)CCc1c[nH]c2ccccc12)Nc1cccc(Cl)c1`, the binding (percent of control) was 102% (inactive). The same measure for `CCOc1ccc(NC(=O)NNC(=O)c2ccc(Cl)cc2Cl)cc1`: 103% (inactive); for `O=[N+]([O-])c1c(NCCO)cc(Sc2nc3ccccc3s2)c2nonc12`: 83.3% (active); for `O=C(c1cc(-c2ccccc2O)on1)N1CCCC1`: 105% (inactive). The result for `CCc1cccc(CC)c1NC(=S)NCc1ccc2[nH]c(C)cc2c1` reads 78.1% (inactive); that for `COC(=O)Cn1c(=NC(=O)CSCC(=O)Nc2cc(C)on2)sc2ccccc21`, 82.3% (inactive); that for `Cc1ccc(C(=O)NC(C)C(c2cccs2)N2CCOCC2)cc1C` (centres undefined), 92.7% (inactive). The result for `Cc1cnc(C(=O)OCC(=O)NCCCc2ccccc2)cn1` reads 104% (inactive); that for `Cc1cccc(NC(=O)c2sc3nc(N4CCOCC4)c4c(c3c2N)CCCC4)c1`, 94.3% (inactive); that for `Cc1nc(-c2ccc(Cl)cc2)sc1C(=O)CBr`, 63.4% (active). Turning to `COC(=O)c1ccc(CNC(=O)C2CCC(=O)N(Cc3cccc(F)c3)C2)cc1` (centres undefined), the binding (percent of control) is 97% (inactive). The result for `COCCn1c(C)cc(C2=NNC(=Nc3ccc(F)cc3)SC2)c1C` reads 76.6% (active); that for `O=C(O)C#Cc1cccc2ccccc12`, 97.7% (inactive); that for `O=C(Nc1nnc(S(=O)(=O)N2CCCCCC2)s1)c1cccc(Br)c1`, 102% (inactive). On to `CCOC(=O)c1c(NC(=S)SC)sc(C(=O)N2CCc3ccccc3C2)c1C`, for which the binding (percent of control) was 100% (inactive). Regarding `CN(CC(=O)Nc1ccccc1[N+](=O)[O-])Cc1ccc(Br)cc1`, the binding (percent of control) was 104% (active). The same measure for `Cc1cnc(C(=O)OCC(=O)Nc2ccc(Cl)cc2Cl)cn1`: 113% (inactive); for `CC(C)c1cc(C(=O)N(C)C2CCCN(Cc3ccccc3F)C2)n(C)n1` (centres undefined): 96.7% (inactive). The result for `CC1(C)CN(Cc2cccnc2)C(=O)[C@H]1CC(=O)Nc1ccc(Br)cc1` reads 96.8% (inactive); that for `Cc1ccc(NC(=O)CN2CCc3ccccc3C2)cc1`, 95.1% (inactive); that for `CC1=C(C(=O)Nc2cccc(C(=O)NCC(C)c3ccccc3)c2)SCCO1` (centres undefined), 106% (inactive). The result for `Cc1ccc(O/C=C2\OC(=O)c3ccccc32)cc1` reads 80.4% (active).

Regarding `Cc1cnc(C(=O)Oc2cccc(Cl)c2Cl)cn1`, the binding (percent of control) was -19.6% (active). For the compound `CC(C)n1ncc2c(C(=O)N3CCN(Cc4cccs4)CC3)cc(C3CC3)nc21`, the binding (percent of control) is 101% (inactive).

Take `COc1ccc(-c2noc(CCC(=O)N3CCN(c4cccc(C)c4)CC3)n2)cc1`: the binding (percent of control) is 98.6% (inactive). Regarding `CC1(C)OC(=O)C2=C(CC(c3ccccc3)OC2CCc2ccccc2)O1` (centres undefined), the binding (percent of control) is 109% (inactive). The result for `CCC(=O)Nc1ccc(Nc2nc(Cl)nc(Nc3ccc(NC(=O)CC)cc3)n2)cc1` reads 81.3% (active); that for `CCN1CCCC1CNC(=O)c1ccc2c(c1)NC(=O)/C(=C\c1ccccc1F)S2` (centres undefined), 94.9% (inactive); that for `CCN(C(=O)Nc1cccc2ccccc12)c1ccccc1`, 103% (inactive). The result for `COc1ccc(NC(=O)COC(=O)C2COc3ccccc3O2)cc1` (centres undefined) reads 100% (inactive); that for `COc1ccc(-c2csc(Cc3nc(O)cs3)n2)cc1`, 8.21% (active); that for `CCOc1ccc(/C=C2\SC(=S)N(NC(=O)c3ccncc3)C2=O)cc1OC`, 106% (inactive). The same measure for `C[C@@H]1CN([C@H](C)CO)S(=O)(=O)c2ccc(C#CC3CCCCC3)cc2O[C@H]1CN(C)C(=O)Cc1ccncc1`: 123% (inactive).
